{"source": "PubChem BioAssay AID602449", "about": "(Sanford-Burnham Center for Chemical Genomics, 2012)", "note": "Among all 360,000 compounds or so, about 5,000 (1.4%) were called active.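 How the source made its calls: active means inhibition of 50% or more, scaled per plate between neutral and stimulator controls; inactive means the rest.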 The full list was thinned out, with actives kept by preference."}
{"test": "blockers of Ca2+-induced mitochondrial swelling – biochemical, isolated mouse mitochondria, absorbance, primary screen (AID 602449);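 further: 0% = DMSO wells given calcium and 100% = 1 mM EGTA wells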", "conditions": "30 min, at 10 µM, stronger effect = higher value"}
{"smiles": "O=C(CCCOc1ccccc1)Nc1cccc(C(=O)O)c1", "inhibition": "0.4% (inactive)"}
{"smiles": "Cc1cc(OCCCC(=O)Nc2cc(S(=O)(=O)N3CCOCC3)ccc2N2CCOCC2)ccc1Cl", "inhibition": "0.2% (inactive)"}
{"smiles": "COc1cc(C(=O)Nc2oc(-c3ccccc3)c(-c3ccccc3)c2C#N)cc(OC)c1OC", "inhibition": "61.1% (active)"}
{"smiles": "COc1cnc(SCc2ccc(Cl)c(Cl)c2)nc1Cl", "inhibition": "0.4% (inactive)"}
{"smiles": "COc1ccc(Cl)cc1C(=O)NNC(=S)NC1CCCC1", "inhibition": "-0.5% (inactive)"}
{"smiles": "CN1CCN(CCNC(=O)Nc2ccc([N+](=O)[O-])cc2)CC1", "inhibition": "93.8% (active)"}
{"smiles": "CCOc1ccc(N2C(=O)/C(=C/c3ccc(C)o3)N(C)C2=S)cc1", "inhibition": "4.3% (inactive)"}
{"smiles": "COc1ccc(CCNC(=O)CN2C(=O)COc3ccc(S(=O)(=O)N4CCCC4)cc32)cc1OC", "inhibition": "0.6% (inactive)"}
{"smiles": "CN[C@H](C(=O)NC[C@H]1O[C@@H](n2cnc3c(N)ncnc32)[C@H](O)[C@@H]1O)[C@@H](C)OCc1ccccc1", "inhibition": "-0.1% (inactive)"}
{"smiles": "Cc1ccc(-n2ncc3c2CC(C)(C)CC3NC(=O)CCc2cnn(C)c2)cc1", "note": "(stereo not drawn)", "inhibition": "-0.7% (inactive)"}
{"smiles": "CCCC(C)C(=O)OCC(=O)Nc1c(Br)cc(C)cc1Br", "note": "(stereo not drawn)", "inhibition": "-0.2% (inactive)"}
{"smiles": "Cc1occc1-c1nnc(SCC(=O)NC2(C#N)CCCC2)n1C", "inhibition": "-0.8% (inactive)"}
{"smiles": "COc1ccc(N(C)S(=O)(=O)c2ccc3c(c2)CC(C)N3C(=O)C2CC2)c(OC)c1", "note": "(stereo not drawn)", "inhibition": "0.9% (inactive)"}
{"smiles": "COc1ccccc1C(=O)NC(=S)Nc1ccccc1N1CCCCC1", "inhibition": "1.3% (inactive)"}
{"smiles": "O=C(O)/C=C/c1ccc(S(=O)(=O)N2CCCCCC2)cc1", "inhibition": "-1.1% (inactive)"}
{"smiles": "O=C(c1ccccn1)c1ncc(C(F)(F)F)cc1Cl", "inhibition": "-0.8% (inactive)"}
{"smiles": "CCCC[C@@H]1CN=C(N)N1CCCC", "inhibition": "1.3% (inactive)"}
{"smiles": "N=c1n(CCc2ccccc2)c2ccccc2n1Cc1ccccc1F", "inhibition": "8.3% (inactive)"}
{"smiles": "CS(=O)(=O)N(Cc1ccccc1)c1ccc(C(=O)NN=C2CCCCCC2)cc1", "inhibition": "0.9% (inactive)"}
{"smiles": "FC(F)Oc1ccc(NC(=S)NCc2ccco2)cc1Cl", "inhibition": "86.1% (active)"}
{"smiles": "O=C(CN1C(=O)CC(c2ccccc2)=Nc2ccccc21)NC1CCCCC1", "inhibition": "-0.4% (inactive)"}
{"smiles": "CCOc1ccc(OCC(=O)Nc2c3c(nn2C(C)(C)C)CS(=O)(=O)C3)cc1", "inhibition": "1.2% (inactive)"}
{"smiles": "COc1ccc(S(=O)(=O)Nc2ccc3oc(C)c(C(C)=O)c3c2)cc1", "inhibition": "93.4% (active)"}
{"smiles": "CCC1CCCCN1C(=S)NC(=O)c1ccco1", "note": "(stereo not drawn)", "inhibition": "-3.3% (inactive)"}
{"smiles": "Cc1oc2cc([N+](=O)[O-])c(O)c([N+](=O)[O-])c2c1C(=O)c1ccc(Br)cc1", "inhibition": "74.4% (active)"}
{"smiles": "COc1ccc(S(=O)(=O)N2CCN(CC(=O)NCC3(N4CCOCC4)CCCCC3)CC2)cc1", "inhibition": "0.2% (inactive)"}
{"smiles": "CN1CCN(CCCCOc2cccc3ccccc23)CC1", "inhibition": "-0.6% (inactive)"}
{"smiles": "O=c1cc(O)c(-c2cccc(C(F)(F)F)c2)c(Cl)[nH]1", "inhibition": "3.7% (inactive)"}
{"smiles": "NS(=O)(=O)c1ccc(NC(=S)Nc2ccc(Br)c(Cl)c2)cc1", "inhibition": "102% (active)"}
{"smiles": "O=C(Nc1nnc(S(=O)(=O)N2CCCCCC2)s1)c1cccc(Br)c1", "inhibition": "79.7% (active)"}
{"smiles": "CCCCNC(=O)CSc1nc2ccc(NC(=O)CSc3nnc(COc4ccccc4C)n3C)cc2s1", "inhibition": "4.8% (inactive)"}
{"smiles": "CC1=NC2(CCCc3c2no[n+]3[O-])N(O)C1(C)C", "note": "(stereo not drawn)", "inhibition": "0.8% (inactive)"}
{"smiles": "FC(F)(F)Oc1ccc(NC(=S)NCc2ccccc2)cc1", "inhibition": "77.1% (active)"}
{"smiles": "O=C(CNC(=O)c1ccccc1Br)NNC(=O)c1cccs1", "inhibition": "-3.3% (inactive)"}
{"smiles": "COc1ccc(S(=O)(=O)Nc2cccnc2)c(Cl)c1Cl", "inhibition": "0.5% (inactive)"}
{"smiles": "CCCCC(=O)NCc1ccc(F)cc1", "inhibition": "0.7% (inactive)"}
{"smiles": "CN(C)CCNC(=O)c1ccc(-c2cn3c(-c4ccc(Oc5ccccc5)cc4)cnc3cn2)cc1", "inhibition": "-1.4% (inactive)"}
{"smiles": "CCCN(CCC)c1c([N+](=O)[O-])c(=O)oc2ccccc12", "inhibition": "-6.7% (inactive)"}
{"smiles": "CN(C)C(CNC(=O)CCCOc1ccccc1)c1ccco1", "note": "(stereo not drawn)", "inhibition": "1% (inactive)"}
{"smiles": "O=C(CN1CCN(C(=S)NC2CCCC2)CC1)Nc1ccc(Oc2ccccc2)cc1", "inhibition": "5.8% (inactive)"}
{"smiles": "Cc1ccc(C)c(NC(=O)COC(=O)Cn2c(C)csc2=O)c1", "inhibition": "-0.7% (inactive)"}
{"smiles": "Cc1ccc(N(Cc2ccccc2O)C(=O)c2ccccc2F)cc1", "inhibition": "0.4% (inactive)"}
{"smiles": "O=C(c1cc(-c2cccc(O)c2)on1)N1CCc2ccccc2C1", "inhibition": "59.3% (active)"}
{"smiles": "COc1cccc(-c2cnc3c(NC(C)=O)cc(-c4cc(F)ccc4OC)cn23)c1", "inhibition": "-0.3% (inactive)"}
{"smiles": "O=C(COc1ccc(Cl)cc1)NCCS(=O)(=O)N1CCN(c2ccc(F)cc2)CC1", "inhibition": "1.5% (inactive)"}
{"smiles": "COc1cc(C(C(=O)NC2CCCC2)N(C(=O)c2ccco2)c2ccccc2C(C)=O)cc(OC)c1OC", "note": "(stereo not drawn)", "inhibition": "-1.2% (inactive)"}
{"smiles": "O=C(COc1ccc(Cl)cc1)Nc1ccc2c(c1)OCO2", "inhibition": "-0.4% (inactive)"}
{"smiles": "CCCCNC(=O)CSc1nc2ccc(NC(=O)CSc3nnc(N)s3)cc2s1", "inhibition": "15.3% (inactive)"}
{"smiles": "CN(C)Cc1ccc(F)cc1Sc1cc(Cl)ccc1Cl", "inhibition": "59% (active)"}
{"smiles": "COc1ccc(NC(=O)CSc2ccc(-c3ccco3)nn2)c(OC)c1", "inhibition": "0.7% (inactive)"}
{"smiles": "CCOC(=O)CSc1nc(C)c(Oc2ccc(Cl)cc2Cl)c(=O)[nH]1", "inhibition": "2.7% (inactive)"}
{"smiles": "CC1(C(=O)NS(=O)(=O)c2cccs2)CCN1C(=O)Cc1ccc(-c2ccccc2)cc1", "note": "(stereo not drawn)", "inhibition": "1.6% (inactive)"}
{"smiles": "CC(C)c1nc2oc3c(N4CCN(C)CC4)ncnc3c2c2c1CCC2", "inhibition": "-0.5% (inactive)"}
{"smiles": "O=C(NCCc1ccc2c(c1)OCCO2)c1cc2ccccc2o1", "inhibition": "74.2% (active)"}
{"smiles": "COc1ccc(/C=C2\\CCCC3C2=NN(C(=O)c2scnc2C)C3c2ccc(OC)cc2)cc1", "note": "(stereo not drawn)", "inhibition": "-3.7% (inactive)"}
{"smiles": "CC(C)Cc1nnc(NC(=O)CCC(=O)Nc2ccc3cn[nH]c3c2)s1", "inhibition": "2% (inactive)"}
{"smiles": "c1ccc2c(c1)C(=NC1CCCCC1)NC2=NC1CCCCC1", "inhibition": "67.5% (active)"}
{"smiles": "C/C(=N\\Nc1nc2ccccc2[nH]1)c1cccs1", "inhibition": "1.1% (inactive)"}
{"smiles": "N#Cc1cc([N+](=O)[O-])ccc1NC(=O)COC(=O)c1cnccn1", "inhibition": "-1.8% (inactive)"}
{"smiles": "O=C(Nc1ccccc1)Nc1nnc(COc2ccccc2F)s1", "inhibition": "69.5% (active)"}
{"smiles": "O=C(Nc1ccc2ccccc2c1)Nc1ccc2snnc2c1", "inhibition": "99.8% (active)"}
{"smiles": "Cc1ccc(C(=O)N/C(=C/c2cccnc2)C(=O)O)cc1", "inhibition": "0.9% (inactive)"}
{"smiles": "CC(C)CCOc1ccc(C(=O)C[N+]2(C)CCOCC2)cc1", "inhibition": "-1.9% (inactive)"}
{"smiles": "O=C(NNC(=S)NC1CCCCC1)c1ccccc1Cl", "inhibition": "0.2% (inactive)"}
{"smiles": "COc1ccc(OC)c(S(=O)(=O)N(C)CC(=O)N2CCN(c3ccccc3)CC2)c1", "inhibition": "-2.8% (inactive)"}
{"smiles": "CC(=O)Nc1ccc(NS(=O)(=O)c2ccc3c(c2)NC(=O)CC(=O)N3)cc1", "inhibition": "-1.8% (inactive)"}
{"smiles": "Nc1nc(SCC(=O)Nc2ccc(Cl)cc2C(F)(F)F)n[nH]1", "inhibition": "0.2% (inactive)"}
{"smiles": "CC(=O)c1cccc(NC(=O)c2cc(C)nn2-c2ccccc2)c1", "inhibition": "-1.3% (inactive)"}
{"smiles": "O=C(NCCCn1ccnc1)C(=O)c1cn(CC(=O)N2CCCCCC2)c2ccccc12", "inhibition": "0% (inactive)"}
{"smiles": "C[C@H](NS(=O)(=O)c1ccc(Cl)cc1)C(=O)OCC(=O)N1CCOCC1", "inhibition": "1.4% (inactive)"}
{"smiles": "Cc1cc(C)c2c(Cn3ccnc3)cc(=O)oc2c1", "inhibition": "-1.5% (inactive)"}
{"smiles": "Cc1ccc(CNC(=O)[C@@H](NC(=O)Cc2ccccc2)C(C)C)cc1", "inhibition": "0.5% (inactive)"}
{"smiles": "CCCCCC(O)c1cccc(OCc2ccc3ccccc3n2)c1", "note": "(stereo not drawn)", "inhibition": "50.9% (active)"}
{"smiles": "N/C(=N\\S(=O)(=O)c1cc(C(F)(F)F)cc(C(F)(F)F)c1)c1cccs1", "inhibition": "35.4% (inactive)"}
{"smiles": "S=C(NCc1ccco1)Nc1ccc2c(c1)OCCO2", "inhibition": "-2.6% (inactive)"}
{"smiles": "CC(C)(c1ccccc1)c1ccc(OCCN2CCCC2)cc1", "inhibition": "2% (inactive)"}
{"smiles": "O=C(CCCC(=O)N1CCN(c2cccc(Cl)c2)CC1)c1ccccc1", "inhibition": "-0.6% (inactive)"}
{"smiles": "COc1cc(C)ccc1OCC(=O)OCC(=O)c1ccc[nH]1", "inhibition": "0.5% (inactive)"}
{"smiles": "CCc1nc2ccc(C(=O)NCCNC(C)=O)cn2c1N(CC)Cc1cccc(Br)c1", "inhibition": "-0.2% (inactive)"}
{"smiles": "CN(c1ccccc1)S(=O)(=O)c1cccc(NC(=O)Cc2ccc(Cl)cc2)c1", "inhibition": "61.7% (active)"}
{"smiles": "Cc1cc(C)c2nc(NC(=O)C3CCCO3)sc2c1", "note": "(stereo not drawn)", "inhibition": "-9.1% (inactive)"}
{"smiles": "CCOC(=O)/C=C/c1ccc(C(F)(F)F)cc1S(=O)(=O)NC(C)(C)C", "inhibition": "2.5% (inactive)"}
{"smiles": "Cc1ccc(Nc2nc(CSc3nnc(-c4ccncc4)n3-c3ccccc3C)cs2)cc1", "inhibition": "2.2% (inactive)"}
{"smiles": "CC/C(=N\\NC(=O)c1ccccc1Cl)c1ccc(Br)s1", "inhibition": "-0.9% (inactive)"}
{"smiles": "c1ccc(C(=NNc2nc3ccccc3s2)c2ccccn2)cc1", "inhibition": "0.3% (inactive)"}
{"smiles": "CCN1CCC(O)(/C=C/c2ccc(C)cc2)C(C(=O)/C=C/c2ccc(C)cc2)C1", "note": "(stereo not drawn)", "inhibition": "58.4% (active)"}
{"smiles": "Cc1ccc(-c2csc(NC(=O)C3=COCCO3)n2)cc1C", "inhibition": "4.6% (inactive)"}
{"smiles": "Cn1c(-c2sccc2OCc2cccc(C(F)(F)F)c2)n[nH]c1=S", "inhibition": "0.2% (inactive)"}
{"smiles": "Cn1nccc1NC(=O)Nc1ccc(OC(F)(F)F)cc1", "inhibition": "60.1% (active)"}
{"smiles": "O=C(Nc1nc2ccc([N+](=O)[O-])cc2s1)c1ccncc1", "inhibition": "68.5% (active)"}
{"smiles": "CCOc1cc2[nH]c(=O)n(CCC(=O)NCc3ccc(OC)cc3)c(=O)c2cc1OCC", "inhibition": "-0.2% (inactive)"}
{"smiles": "C/C(CC(=O)Nc1cccc(C(F)(F)F)c1)=N\\NC(=O)C(=O)NCC(C)C", "inhibition": "-0.9% (inactive)"}
{"smiles": "COc1ccc(Cl)cc1NC(=O)COC(=O)C(CC(C)C)N1C(=O)C2CC=CCC2C1=O", "note": "(stereo not drawn)", "inhibition": "1.6% (inactive)"}
